BCLXL inh = inhibitors of human Bcl-xL, primary screen, biochemical, fluorescence polarization, HTS. GST-Bcl-xL / FITC-Bim BH3 peptide fluorescence polarization. 320,000 compounds, 0.7% hits. Bcl-2-like protein 1 (Homo sapiens), Q07817. inhibition, % at 10.9 µM. AID 2129, 2009;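 active means inhibition above the mean of all tested compounds plus 3 SD, cutoff set per campaign, cut at about 30% in these data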;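 further: inhibitors lower millipolarization by displacing the labeled peptide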
MEX-5 binding = MEX-5 zinc finger RNA-binding disruptors – biochemical, C. elegans, fluorescence polarization, MLPCN library, primary screen | Zinc finger protein mex-5 (Caenorhabditis elegans), Q9XUB2 | MEX-5/FITC-TCR2 RNA binding; active compounds read low | activity score (negative = inhibition of binding), % at 10 µM | 300,000 compounds, 0.38% hits;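 active means inhibition past about -25% in most replicates, and total fluorescence under double the plate's negative control median, limit read from the data; inconclusive means replicates evenly split on the limit, or fluorescence at least double controls; inactive means too little inhibition in most replicates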
IDE cell activ = human IDE activators in live cells, primary screen, fluorescence polarization, HEK cells, FAbeta-B substrate; FAbeta-B cleavage; 0% vehicle, 100% cell-free pure enzyme wells; activation, % at 5.96 µM; 340,000 compounds, 0.073% hits; AID 493087, 2011;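 active means activation above the mean of all tested compounds plus 3 SD, set per screening campaign, cut at about 17% in these data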
Target sequence (P14735 whole entry, looked up): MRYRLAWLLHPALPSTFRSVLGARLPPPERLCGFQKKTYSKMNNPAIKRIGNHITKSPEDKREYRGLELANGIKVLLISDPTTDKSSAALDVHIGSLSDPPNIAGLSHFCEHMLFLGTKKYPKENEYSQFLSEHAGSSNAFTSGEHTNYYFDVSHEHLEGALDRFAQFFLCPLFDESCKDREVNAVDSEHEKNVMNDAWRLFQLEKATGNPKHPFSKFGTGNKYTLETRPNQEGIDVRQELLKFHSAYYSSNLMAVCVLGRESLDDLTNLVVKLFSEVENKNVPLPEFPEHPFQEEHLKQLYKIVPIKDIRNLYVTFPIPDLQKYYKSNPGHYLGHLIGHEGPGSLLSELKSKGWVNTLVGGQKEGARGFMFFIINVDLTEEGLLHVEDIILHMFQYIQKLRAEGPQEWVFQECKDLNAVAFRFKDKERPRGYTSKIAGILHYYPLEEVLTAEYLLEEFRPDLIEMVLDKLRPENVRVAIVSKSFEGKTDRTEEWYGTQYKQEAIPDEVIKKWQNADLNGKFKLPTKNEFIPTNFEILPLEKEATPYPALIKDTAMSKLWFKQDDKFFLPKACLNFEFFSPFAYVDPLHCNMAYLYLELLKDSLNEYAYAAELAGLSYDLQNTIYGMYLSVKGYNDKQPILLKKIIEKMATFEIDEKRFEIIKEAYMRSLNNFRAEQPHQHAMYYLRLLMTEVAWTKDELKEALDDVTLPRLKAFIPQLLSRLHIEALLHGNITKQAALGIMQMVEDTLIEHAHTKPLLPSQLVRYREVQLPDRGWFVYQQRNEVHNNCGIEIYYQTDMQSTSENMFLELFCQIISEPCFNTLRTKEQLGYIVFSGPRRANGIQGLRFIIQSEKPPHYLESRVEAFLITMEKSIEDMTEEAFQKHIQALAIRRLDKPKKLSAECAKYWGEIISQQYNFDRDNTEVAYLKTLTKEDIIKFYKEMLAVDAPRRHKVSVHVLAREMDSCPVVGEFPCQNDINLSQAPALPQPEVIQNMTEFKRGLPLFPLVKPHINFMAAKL
IDE cell inh = human IDE inhibitors in live cells, primary screen, fluorescence polarization, HEK cells, FAbetaB substrate. 320,000 compounds, 0.41% hits. Insulin-degrading enzyme (Homo sapiens), P14735. inhibition, % at 5.59 µM. FAbetaB cleavage. AID 434962, 2010;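 active means percent inhibition above the average of all tested compounds plus 3 SD, set per screening campaign, cut at about 16% in these data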;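 further: IDE supplied by intact live HEK cells; FP after avidin binding of uncleaved biotin substrate so inhibition keeps polarization high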
MCL1-BIM inh = inhibitors of MCL1 binding to BIM-BH3, primary screen, biochemical, fluorescence polarization; Induced myeloid leukemia cell differentiation protein Mcl-1 (Homo sapiens), Q07820; GST-MCL1 / FITC-Bim-BH3 fluorescence polarization; inhibition, % at 10.9 µM; 320,000 compounds, 0.68% hits; AID 2057, 2009;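 active means inhibition above the mean inhibition of all tested compounds plus 3 SD, set per campaign, cut at about 40% in these data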;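 further: higher means more loss of mP so more displacement of Bim peptide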
GLD-1 TGE inh = GLD-1/TGE RNA complex disruptors, primary screen, biochemical, fluorescence polarization. purified GLD-1 + fluorescein TGE RNA. inhibition, % at 5.96 µM. 320,000 compounds, 0.44% hits. AID 2280, 2010;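 active means percent inhibition above a per-plate cutoff, the plate mean of test compounds plus 3 SD, cut at about 30% in these data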
BCLXL inh confirm = Bcl-xL inhibitors blocking Bim BH3 binding, confirmation, counter-screen for MCL1 inhibitor project, biochemical, fluorescence polarization; 1,700 compounds, 54% hits; shares compounds with MCL1-BIM inh; AID 2166, 2009; GST-Bcl-xL / FITC-Bim BH3 peptide FP binding; inhibition, % at 10.9 µM;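 active means inhibition above a cutoff equal to the mean inhibition of all tested compounds plus 3 SD, cut at about 30% in these data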
MCL1 inh confirm = inhibitors of MCL1 binding to BIM-BH3, confirmation, biochemical, fluorescence polarization, triplicate; shares compounds with MCL1-BIM inh; GST-MCL1 / FITC-Bim-BH3 fluorescence polarization; inhibition, % at 10.9 µM; 1,700 compounds, 61% hits;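 active means inhibition above the average of all tested compounds plus 3 SD, cut at about 40% in these data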
GLD1 RNA confirm = GLD-1/TGE RNA binding inhibitors, retest, confirmation, biochemical, fluorescence polarization, triplicate; 550 compounds, 10% hits; inhibition, % at 5.96 µM; GLD-1/FL-TGE RNA fluorescence polarization; shares compounds with GLD-1 TGE inh;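 active means average inhibition across triplicates above the hit cutoff set in the primary screen, cut at about 32% in these data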
IDE inh confirm = human IDE inhibitors in live cells, confirmation, fluorescence polarization, HEK cells, FAbetaB substrate | shares compounds with IDE cell inh | FAbetaB cleavage | inhibition, % at 5.59 µM | 1,200 compounds, 51% hits | AID 435028, 2010;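 active means mean inhibition across triplicate wells above the cutoff set by the earlier primary insulin-degrading enzyme screen, cut at about 16% in these data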
HEK293 tox = cytotoxicity in HEK cells, cytotoxicity control for IDE inhibitor project, cell-based, luminescence; shares compounds with IDE cell inh; AID 449730, 2010; inhibition, % at 5.59 µM; 1,200 compounds, 28% hits; HEK293 cytotoxicity, ATP luminescence; in the data active means inhibition above about 22%
Hits are given with their value; 0 = inactive; ? = inconclusive; - = no result shown; + = active, no number. Sampled rows, rich in hits. Any-hit rate of the full collection: about 1.5%.

SMILES	BCLXL inh	MEX-5 binding	IDE cell activ	IDE cell inh	MCL1-BIM inh	GLD-1 TGE inh	BCLXL inh confirm	MCL1 inh confirm	IDE inh confirm	HEK293 tox	others
CC(Sc1nnnn1C1CC1)C(=O)N1c2ccccc2NC(=O)C1(C)C (stereo not given)	-	-	0	0	-	0	-	-	-	-
COc1ccc(/C=c2\s/c(=C/C(=O)c3ccc(C)cc3)[nH]c2=O)c(OC)c1	102.6	0	0	88.3	105.4	0	87.5	97.3	111.8	0
Cc1ccc(NCc2nc(SCC(=O)Nc3ccccc3)n[nH]2)cc1	0	0	0	0	0	0	-	-	-	-
Cc1cccc(OCc2nnc(SCC(=O)Nc3ccc(N4CCOCC4)cc3)o2)c1	0	0	0	0	0	0	-	-	-	-
CCN1CCc2c(sc(NC(=O)Nc3ccc(Cl)c(Cl)c3)c2C(N)=O)C1	39.8	-	0	109.9	86.7	0	54.2	56.0	58.5	0
COc1ccc([N+](=O)[O-])c(OC)c1C(=O)NC(=O)Nc1nc(C)nc(C)n1	0	0	0	0	0	0	-	-	-	-
O=C1CCCC/C1=N\Nc1ccc(OCc2ccccc2)cc1	0	0	0	0	0	0	-	-	-	-
CCOC(=O)C1C(=O)C=C(c2ccc(C)cc2)CC1c1ccccc1 (stereo not given)	0	0	0	0	0	0	-	-	-	-
COc1ccc(C(=O)Nc2c(N)nc[nH]c2=O)cc1	0	0	0	0	0	0	-	-	-	-
Cc1nc(-c2ccc(NC(=O)CC(C)C)cc2)cs1	0	0	0	0	0	0	-	-	-	-
NC(=O)CC[C@H](NC(=O)c1ccc(F)cc1)C(=O)OCC(=O)NCc1ccc2c(c1)OCO2	-	-	0	0	-	0	-	-	-	-
COc1cc2sc3cc(NCCCN4CCOCC4)ccc3c(=O)c2cc1OC	-	-	0	0	-	0	-	-	-	-
Cc1cccc(N2C(=O)c3cccc4c(N)ccc(c34)C2=O)c1	+	?	0	72.6	+	+	197.9	+	96.2	0
Nc1ccc2nc3c(=O)n(C4CCCCC4)c(=O)[nH]c3nc2c1	+	?	0	57.2	+	+	190.8	+	88.2	0
COc1ccc(C=NNc2ccc(S(=O)(=O)Nc3ccccc3C(=O)O)cc2[N+](=O)[O-])c(OC)c1	-	-	0	0	-	0	-	-	-	-
Cc1ccc(CNC(=O)c2cccc3c2C(=O)c2ccc(N4CCOCC4)cc2S3(=O)=O)cc1	0	-	0	0	0	0	-	-	-	-
N=C1/C(=C\c2coc3ccccc3c2=O)C(=O)N=C2SC=CN12	54.6	?	0	48.1	60.2	51.0	60.6	70.0	80.2	0
CCNc1c2c3c(cccc3n(C)c1=O)C(=O)c1ccccc1-2	+	?	-	61.7	+	164.2	+	+	26.3	0
CCC1CN(C(=O)Nc2ccc(C)cc2)c2cc(C)ccc2O1 (stereo not given)	0	0	0	0	0	0	-	-	-	-
Cc1ccc(N)cc1O	0	-	0	0	0	0	-	-	-	-
O=C1c2ccccc2-c2onc3ccc(NCc4ccco4)c1c23	164.9	-77.2	0	20.2	199.3	164.7	162.0	188.0	91.3	27.4
N#C/C(=C\c1cc2c(cc1Br)OCO2)c1ccc(C(=O)O)cc1	0	0	0	0	0	0	-	-	-	-
Cc1cccc(N2C(=O)c3cccc4c(N(C)CCO)ccc(c34)C2=O)c1	183.4	?	0	79.3	+	175.6	168.8	+	109.8	0
O=C(O)c1ccccc1NS(=O)(=O)c1cccc(-n2sc3ccccc3c2=O)c1	0	-49.9	0	90.2	55.9	0	35.0	68.3	73.0	0
CCOC(=O)c1ccc2c(c1)C1C=CCC1C(C(=O)OCC)N2 (stereo not given)	0	0	0	0	0	0	-	-	-	-
SMILES	BCLXL inh	MEX-5 binding	IDE cell activ	IDE cell inh	MCL1-BIM inh	GLD-1 TGE inh	BCLXL inh confirm	MCL1 inh confirm	IDE inh confirm	HEK293 tox	others
Nc1ccc2nc3c(=O)n(CCc4ccccc4)c(=O)[nH]c3nc2c1	180.5	-52.0	-	32.5	+	191.1	182.4	+	63.2	0
CCN(CC)c1ccc(/C=C/C(=O)C2C(=O)C=C(C)OC2=O)cc1 (stereo not given)	76.2	0	0	64.2	79.4	0	78.8	124.8	95.5	0
O=C1c2cccc3c(N4CCCCC4)ccc(c23)C(=O)N1c1ccc(O)cc1	54.1	?	0	75.0	68.5	36.4	59.6	71.5	71.7	0
O=C1NC(=S)CN1c1ccccc1	70.2	0	0	23.8	78.8	69.1	0	0	0	0	GLD1 RNA confirm=0
C/C=C/c1ccc(OCC(O)CN(C)Cc2ccc(SC)cc2)c(OC)c1 (stereo not given)	0	0	0	0	0	0	-	-	-	-
Cc1c(O)c2c3c(cccc3c1O)C(=O)N(c1ccccc1)C2=O	90.9	?	0	60.3	97.9	82.0	92.3	105.3	86.6	0
CCCCCCCNC(=O)C1(CC2CC(c3cccc(Br)c3)=NO2)CCN(C(=O)Cc2ccc(F)cc2)CC1 (stereo not given)	0	-	0	0	0	0	-	-	-	-
O=c1[nH]c2ccccc2nc1/C=C(\O)c1cccs1	81.3	0	0	47.4	100.5	0	87.6	91.3	74.5	0
COc1cc(/C=C/C(=O)CC(=O)/C=C/c2ccc(O)c(OC)c2)ccc1O	0	0	0	30.8	57.4	0	0	0	81.0	0
Cc1cc(C)n2nc(SCC(=O)NC3CCCC(C)C3C)nc2n1 (stereo not given)	0	0	0	0	0	0	-	-	-	-
Cc1ccc(-c2ccccc2NC(=O)CS(=O)CC(=O)Nc2ccc(C)c(Cl)c2)o1 (stereo not given)	119.1	0	0	26.0	140.6	140.1	0	0	0	0
O/C=c1\ccc2cccc3nc(C(F)(F)F)nc1c23	85.8	?	0	25.8	94.1	37.3	118.4	132.6	103.1	41.1

Screens deposited in PubChem BioAssay by several laboratories.
